A selection: hits, their analogues and other compounds. The true share with any hit is near 5.4%.
SKKanGAS inh: blocks kanamycin growth of S. pyogenes SKKanGAS strain. BacTiter-Glo, 6 h. inhibition, % at 7.5 µM. 300,000 tested, 1.3% active. AID 1662;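 active = mean replicate score, as percent of positive control median, at least 50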;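 note: strain carries kanamycin resistance gene driven by streptokinase promoter and grows in 40 µg/ml kanamycin; loss of luminescence reflects streptokinase promoter inhibition or plain growth inhibition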
Beta cell apopt: blocks beta cell apoptosis; protection from apoptosis, % (no concentration beside the values); 300,000 tested, 0.8% active; INS-1E cytokine-induced death, ATP luminescence, 48 h; percent of positive-control rescue, neutral wells zero; AID 435005;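 active = Every replicate reaches about 75%, or at least half do and their mean reaches it too, limit read from the data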;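 note: higher means more ATP so stronger rescue from cytokine killing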
MPTP block: permeability transition pore inhibition. AID 602449. inhibition, % at 10 µM. isolated mouse mitochondria, Ca2+ swelling absorbance, 30 min. 360,000 tested, 1.4% active;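 active = inhibition of 50% or more, scaled per plate between neutral and stimulator controls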
Calb FLC: C. albicans growth modulation with fluconazole. C. albicans CaCi-2 (fluconazole-resistant clinical isolate) + fluconazole, Alamar Blue growth, 48 h. AID 1979. 300,000 tested, 0.57% active. growth inhibition, % (concentration not given with the values);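 active = growth inhibition above about 58% in most replicates, limit read from the data, passing the limit was not always enough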;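 note: all wells also contain fluconazole at 8 µg/ml as a sub-toxic cotreatment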
CSC inhib: cancer stem cell inhibition. cancer stem cell-like cells viability, luminescence. inhibition, % at 7.5 µM. 300,000 tested, 1.1% active. AID 2717; in the data active = inhibition above about 75%; tested in HMLE shEcad cells
Mdm2-MdmX inh: human Mdm2/MdmX binding inhibition | 330,000 tested, 3% active | O15151+Q00987 | inhibition, % at 8 µM | AID 485346 | SaOS-2 split-luciferase Mdm2/MdmX complementation, luminescence;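 active = inhibition of at least 50% at 8 µM in the primary screen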
Target sequence (O15151 whole entry, looked up): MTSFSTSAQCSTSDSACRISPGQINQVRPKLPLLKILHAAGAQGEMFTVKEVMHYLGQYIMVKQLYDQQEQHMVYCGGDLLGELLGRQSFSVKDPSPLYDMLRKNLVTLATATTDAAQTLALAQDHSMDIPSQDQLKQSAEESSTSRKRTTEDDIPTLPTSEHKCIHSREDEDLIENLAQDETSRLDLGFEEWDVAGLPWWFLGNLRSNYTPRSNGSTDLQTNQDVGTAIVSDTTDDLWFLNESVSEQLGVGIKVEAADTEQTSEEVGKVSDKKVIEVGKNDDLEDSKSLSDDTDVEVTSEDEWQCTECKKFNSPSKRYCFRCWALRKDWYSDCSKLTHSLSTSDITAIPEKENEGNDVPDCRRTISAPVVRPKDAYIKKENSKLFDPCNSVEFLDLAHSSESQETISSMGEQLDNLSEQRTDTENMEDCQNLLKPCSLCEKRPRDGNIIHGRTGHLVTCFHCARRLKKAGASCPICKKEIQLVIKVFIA
Target sequence (Q00987 whole entry, looked up): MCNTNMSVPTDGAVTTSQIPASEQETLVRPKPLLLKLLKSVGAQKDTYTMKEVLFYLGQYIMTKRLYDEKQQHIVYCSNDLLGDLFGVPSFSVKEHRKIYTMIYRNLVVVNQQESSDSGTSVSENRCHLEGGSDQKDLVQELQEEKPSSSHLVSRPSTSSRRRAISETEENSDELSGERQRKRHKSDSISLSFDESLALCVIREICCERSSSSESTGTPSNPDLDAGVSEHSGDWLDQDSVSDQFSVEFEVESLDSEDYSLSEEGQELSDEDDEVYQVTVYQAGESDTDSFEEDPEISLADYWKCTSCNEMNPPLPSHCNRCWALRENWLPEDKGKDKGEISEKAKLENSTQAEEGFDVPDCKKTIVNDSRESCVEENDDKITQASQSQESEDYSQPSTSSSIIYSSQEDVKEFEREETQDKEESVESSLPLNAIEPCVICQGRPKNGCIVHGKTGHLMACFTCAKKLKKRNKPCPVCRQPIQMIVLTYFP
Each line names hits and unclear results; the compound was inactive in the other large screens.

CCCCOP(=O)(c1ccc(N(C)C)cc1)C(O)c1ccccc1F (configuration not stated)	Calb FLC 95
CCCCCCCCCCCC1=C(O)C(=O)C=C(O)C1=O	SKKanGAS inh 102, Calb FLC 92 (no result: Mdm2-MdmX inh)
COc1ccc(Br)cc1/C=C/C(=O)Nc1ccc2ccccc2c1	CSC inhib 77
CC1CCN(c2nc3c(c(=O)n(C)c(=O)n3C)n2Cc2ccccc2)CC1	none
Nc1c(Cl)ncnc1N/N=C/c1cccnc1	none (no result: Beta cell apopt)
CC(C)(C)c1cc(Cl)ccc1OCCOCCN1CCCC1	CSC inhib 93
COc1ccc2[nH]c3c(c2c1)CCN1C(=O)C(CC(=O)NCCN2CCOCC2)C[C@H](C(=O)N2CCCCC2)[C@@]31CCc1ccccc1 (some centres not stated)	none (no result: SKKanGAS inh, Beta cell apopt, Calb FLC, CSC inhib)
CC(NC(=O)C(Cc1ccccc1)N1C(=O)C2C3CCC(C3)C2C1=O)c1ccccc1 (configuration not stated)	none
COc1ccc(/C=C/C(=O)N(c2ccccn2)C2CCCCC2)cc1OC	Calb FLC 83
CC(=O)c1ccc(N2CCN(c3ccc(C(F)(F)F)cn3)CC2)cc1	none (no result: Mdm2-MdmX inh)
O=C(CNc1ccc2ccccc2c1)N/N=C/c1ccc([N+](=O)[O-])o1	SKKanGAS inh 83
CCOc1ccc(OCC)c2sc(C)nc12	none
COC(=O)c1c(=O)n(O)c2ccc(OC)cc2[n+]1[O-]	none
O=C(NNC(=O)c1cc(-c2cccc(Br)c2)nc2ccccc12)c1csc(N2CCOCC2)n1	SKKanGAS inh 56 (no result: CSC inhib)
CCOc1ccc2nc(NC(=O)/C=C/c3ccc4c(c3)OCO4)sc2c1	none
CCCCNC(=O)C1CC(=O)N(C2CCCC2)C1 (configuration not stated)	none
O=C(CSc1nnc(-c2ccncc2)o1)NCc1ccccc1	none
COc1ccc(Nc2nc(-c3cccs3)nc3ccccc23)cc1	Calb FLC inconclusive, CSC inhib 78
COc1ccc(CNC(=O)CSc2cccc3cccnc23)cc1	none (no result: Beta cell apopt, CSC inhib)
Nc1n[nH]c(C2CC2)c1N=Nc1ccc(Cl)c(Cl)c1	SKKanGAS inh 82
CSc1ccc(C2c3[nH]c4ccccc4c3CCN2C(=O)c2ccnn2C)cc1 (configuration not stated)	Calb FLC 92
CCOc1ncccc1C(=O)NNC(=O)c1csc(N2CCOCC2)n1	none
O=C(Nn1c(=S)[nH]c2ccccc2c1=O)c1ccncc1	none (no result: CSC inhib)
c1ccc2sc(NN=C3CCCCCC3)nc2c1	Calb FLC 106
CCOc1cc(C(=O)OCC(=O)c2c(C)[nH]c3ccccc23)ccc1OCC(=O)N1CCOCC1	none
COc1ccc(-c2csc(-c3ccc(O)cc3)n2)cc1	CSC inhib 90
Cc1nonc1C(=O)N/N=C/c1ccc([N+](=O)[O-])o1	Calb FLC 82
Brc1ccc(CSc2nnc(-c3cnccn3)n2Cc2ccco2)cc1	Calb FLC 99
Nc1c(Cl)ncnc1N/N=C/c1ccccn1	Beta cell apopt 119, CSC inhib 102 (no result: SKKanGAS inh, MPTP block, Calb FLC, Mdm2-MdmX inh)
O=C(Nc1nnc(-c2ccc3c(c2)CCCC3)o1)c1ccccc1Cl	SKKanGAS inh 90 (no result: Beta cell apopt)
O=C(CNC(=O)c1ccccc1)N=Nc1c(O)[nH]c2ccc(Br)cc12	none (no result: CSC inhib)
COc1ccc(NC2=Nc3ccccc3CC2)cc1	none
Oc1ccccc1CNCCCNCc1ccccc1O	none
CCOC(=O)c1sc(NC(=O)CCN2CC(C)OC(C)C2)c(C(=O)OCC)c1C (configuration not stated)	none (no result: MPTP block)
COc1cc(OC)cc(C(=O)NNC(=O)C(=O)Nc2cc(OC)c(Cl)cc2OC)c1	SKKanGAS inh 54
CCCc1ccc(O)c(N=Cc2cc(Br)cc(OCC)c2O)c1	CSC inhib 91
O=c1[nH]c(=O)n(C2C[C@H](O)[C@@H](CO)O2)cc1C(F)(F)F (some centres not stated)	CSC inhib 76 (no result: SKKanGAS inh, Calb FLC)
O=C(NNc1c(Cl)cc(Cl)cc1Cl)c1cccc([N+](=O)[O-])c1	Beta cell apopt 113
CCN(CC)CCCNC(=O)c1cc2c(Cl)nc3ccccc3c2s1	CSC inhib 77.4

Screening results: PubChem BioAssay, several laboratories
